Measured values from PubChem BioAssay AID1159580 (chemical genetic matrix, 2015).
“And” between values parts separate entries of the source, which are not always exact repeats. Equal entries are not always repeated. The whole screen tested about 5,500 compounds, of which about 2,000 (36%) were called active. Not shown: some 18% with an inconclusive outcome. No stated cut-off is given here; in the data, active means normalized growth mostly below about 0.91 (no sharp cut-off); inconclusive means no clear call, values can overlap the other calls; inactive means mostly above about 0.92. This is one part of the list.

Assay: chemical genetic growth profiling, strain panel (AID 1159580);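 further: tested at 20 µM; growth read once vehicle control cultures reached saturation at 30 °C; 1 = growth at the plate median or of vehicle wells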
Conditions: S. cerevisiae deletion strains, growth OD

Measured: normalized growth

O=C(O)/C=C/C=C/c1ccccc1
0.967 (inactive) and 0.21 (active): locus YHR030C, strain SLT2, stronger effect = lower value
active: locus YAL021C, strain ccr4, stronger effect = lower value 0.827 | locus YAL026C, strain drs2, stronger effect = lower value 0.783 | locus YAL030W, strain snc1, stronger effect = lower value 0.826 | locus YBL061C, strain skt5, stronger effect = lower value 0.826 | locus YBR009C, strain hhf1, stronger effect = lower value 0.83 | locus YBR023C, strain chs3, stronger effect = lower value 0.811 | locus YBR171W, strain sec66, stronger effect = lower value 0.83 | locus YBR231C, strain swc5, stronger effect = lower value 0.804 | locus YBR279W, strain paf1, stronger effect = lower value 0.833 | locus YCL011C, strain gbp2, stronger effect = lower value 0.814 | locus YCL016C, strain dcc1, stronger effect = lower value 0.836 | locus YCL069W, strain vba3, stronger effect = lower value 0.789 | locus YCR088W, strain abp1, stronger effect = lower value 0.764 | locus YDL005C, strain med2, stronger effect = lower value 0.875 | locus YDL040C, strain nat1, stronger effect = lower value 0.861 | locus YDL185W, strain tfp1, stronger effect = lower value 0.818 | locus YDR001C, strain nth1, stronger effect = lower value 0.793 | locus YDR069C, strain doa4, stronger effect = lower value 0.863 | locus YDR137W, strain rgp1, stronger effect = lower value 0.539 | locus YDR159W, strain sac3, stronger effect = lower value 0.596 | locus YDR297W, strain sur2, stronger effect = lower value 0.816 | locus YDR318W, strain mcm21, stronger effect = lower value 0.91 | locus YDR334W, strain swr1, stronger effect = lower value 0.746 | locus YDR335W, strain msn5, stronger effect = lower value 0.766 | locus YDR392W, strain spt3, stronger effect = lower value 0.624 | locus YDR502C, strain sam2, stronger effect = lower value 0.914 | locus YEL003W, strain gim4, stronger effect = lower value 0.836 | locus YEL037C, strain rad23, stronger effect = lower value 0.816 | locus YEL061C, strain CIN8 (second series), stronger effect = lower value 0.763 | locus YER015W, strain faa2, stronger effect = lower value 0.866 | locus YER016W, strain bim1, stronger effect = lower value 0.816 | locus YER110C, stronger effect = lower value 0.887 | locus YER111C, strain swi4, stronger effect = lower value 0.774 | locus YER155C, strain BEM2 (second series), stronger effect = lower value 0.636 | locus YER155C, strain BEM2, stronger effect = lower value 0.899 | locus YFR010W, strain ubp6, stronger effect = lower value 0.803 | locus YGL078C, strain dbp3, stronger effect = lower value 0.806 | locus YGL086W, strain mad1, stronger effect = lower value 0.927 | locus YGL167C, strain pmr1, stronger effect = lower value 0.837 | locus YGL173C, strain kem1, stronger effect = lower value 0.804 | locus YGL227W, strain vid30, stronger effect = lower value 0.761 | locus YGL240W, strain doc1, stronger effect = lower value 0.629 | locus YGL253W, strain hxk2, stronger effect = lower value 0.772 | locus YGR252W, strain gcn5, stronger effect = lower value 0.727 | locus YHR013C, strain ard1, stronger effect = lower value 0.767 | locus YHR027C, strain rpn1, stronger effect = lower value 0.87 | locus YHR079C, strain IRE1, stronger effect = lower value 0.238 | locus YHR094C, strain hxt1, stronger effect = lower value 0.917 | locus YHR142W, strain chs7, stronger effect = lower value 0.713 | locus YIL125W, strain kgd1, stronger effect = lower value 0.786 | locus YIR030C, strain dcg1, stronger effect = lower value 0.914 | locus YJL092W, strain hpr5, stronger effect = lower value 0.79 | locus YJL095W, strain BCK1 (second series), stronger effect = lower value 0.847 | locus YJL115W, strain asf1, stronger effect = lower value 0.762 | locus YJL129C, strain trk1, stronger effect = lower value 0.629 | locus YJL154C, strain vps35, stronger effect = lower value 0.808 | locus YJL164C, strain tpk1, stronger effect = lower value 0.8 | locus YJL166W, strain qcr8, stronger effect = lower value 0.813 | locus YJL168C, strain set2, stronger effect = lower value 0.929 | locus YJL187C, strain SWE1, stronger effect = lower value 0.825
0.985 (inactive) and 0.23 (active): locus YJL095W, strain BCK1, stronger effect = lower value
inactive: locus YBR021W, strain FUR4, stronger effect = lower value 0.862 | locus YBR229C, strain ROT2, stronger effect = lower value 0.983 | locus YCL029C, strain bik1, stronger effect = lower value 0.952 | locus YDL035C, strain GPR1, stronger effect = lower value 0.964 | locus YDL074C, strain BRE1, stronger effect = lower value 0.924 | locus YDL101C, strain DUN1, stronger effect = lower value 0.979 | locus YDL134C, strain PPH21, stronger effect = lower value 0.97 | locus YDL192W, strain arf1, stronger effect = lower value 0.922 | locus YDR101C, strain arx1, stronger effect = lower value 0.938 | locus YDR150W, strain NUM1, stronger effect = lower value 0.966 | locus YDR162C, strain NBP2, stronger effect = lower value 0.943 | locus YDR195W, strain ref2 1.01 | locus YDR388W, stronger effect = lower value 0.931 | locus YEL061C, strain CIN8, stronger effect = lower value 0.977 | locus YER167W, strain BCK2, stronger effect = lower value 0.974 | locus YGL248W, strain PDE1, stronger effect = lower value 0.973 | locus YGR135W, strain pre9, stronger effect = lower value 0.916 | locus YGR229C, strain SMI1, stronger effect = lower value 0.993 | locus YHR079C, strain IRE1 (second series), stronger effect = lower value 0.927 | locus YHR129C, strain ARP1, stronger effect = lower value 0.96 | locus YHR200W, strain rpn10, stronger effect = lower value 0.949 | locus YIL066C, strain RNR3, stronger effect = lower value 0.996 | locus YIL073C, strain SPO22, stronger effect = lower value 1.05 | locus YJL134W, strain LCB3, stronger effect = lower value 0.975 | locus YJL187C, strain SWE1 (second series), stronger effect = lower value 0.975 | locus YJR043C, strain POL32, stronger effect = lower value 0.968
